“And” between values parts separate entries of the source, which are not always exact repeats. Identical values can stand only once. Where a structure was tested more than once in an assay, its records may differ in their call. The source made the active and inactive calls. Rule for the calls: active = hit-call score of the fitted dose curve at least 0.9, where 1 is the maximum; inconclusive = response in the unintended direction; inactive = score below 0.9.
Each compound was assayed against Estrogen receptor (Homo sapiens) (UniProt P03372) (assay: OT_ER_ERaERa_1440: Odyssey Thera (OT) 24-hour HEK293T Protein-Complementation Assay for Estrogen Receptor-alpha/-alpha Homodimer (AID 2283349);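 note: hits raise fluorescence above DMSO for agonists and antagonists alike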).
Experimental: OT_ER_ERaERa_1440 is a cell-based assay that uses HEK293T, a human kidney cell line, with measurements taken at 24 hours after chemical dosing in a 384-well plate.OT_ER_ERaERa_1440 is one of one assay component(s) measured or calculated from the OT_ER_ERaERa_1440 assay. It is designed to make measurements of protein fragment complementation, a form of binding reporter, as detected with fluorescence intensity signals by Protein-fragment Complementation technology.Data from the assay component OT_ER_ERaERa_1440 was analyzed into 1 assay endpoint. This assay endpoint, OT_ER_ERaERa_1440, was analyzed in the positive analysis fitting direction relative to DMSO as the negative control and baseline of activity. Using a type of binding reporter, measures of receptor for gain-of-signal activity can be used to understand the binding at the pathway-level as they relate to the gene ESR1. Furthermore, this assay endpoint can be referred to as a primary readout, because the performed assay has only produced 1 assay endpoint. To generalize the intended target to other relatable targets, this assay endpoint is annotated to the nuclear receptor intended target family, where the subfamily is steroidal.
Protein-fragment complementation assay, or PCA, is a method for the identification and quantification of protein-protein interactions. In the PCA, the proteins of interest ("bait" and "prey") are each covalently linked to fragments of a third protein (e.g. DHFR, which acts as a "reporter"). Interaction between the bait and the prey proteins brings the fragments of the reporter protein in close proximity to allow them to form a functional reporter protein whose activity can be measured. The OT ER alpha / ER alpha assay is a homodimer PCA of the ligand binding domain (amino acids 310-547) of human ER alpha stably expressed in HEK293T cells. […] Fluorescent signal in the basal state of the assay is very low and is primarily punctuate and cytoplasmic. Modulation of this assay is quantified as an increase in mean fluorescence intensity in the nucleus (for agonists) or in the nucleus and cytoplasm (antagonists) relative to vehicle controls, and can be quantified on a high content imaging device or a laser scanning cytometer. The latter instrument is favored for this assay because of the rapid mode of data acquisition, the ability to acquire data from the entire cell population in a well (as opposed to a fraction of the well on the high content devices) and the larger dynamic range typically achieved with this instrument. To assess sensitivity of the ER alpha/ER alpha LBD assay to ligand, cells were treated with the ER agonist 17 beta-estradiol (E2) in 10-point concentration- response format for 24 hours and monitored response on a laser scanning plate cytometer (Acumen eX3; TTP Lab Tech).

Estrogen receptor (Homo sapiens), sequence (P03372 whole entry, looked up, the tested form may be a part): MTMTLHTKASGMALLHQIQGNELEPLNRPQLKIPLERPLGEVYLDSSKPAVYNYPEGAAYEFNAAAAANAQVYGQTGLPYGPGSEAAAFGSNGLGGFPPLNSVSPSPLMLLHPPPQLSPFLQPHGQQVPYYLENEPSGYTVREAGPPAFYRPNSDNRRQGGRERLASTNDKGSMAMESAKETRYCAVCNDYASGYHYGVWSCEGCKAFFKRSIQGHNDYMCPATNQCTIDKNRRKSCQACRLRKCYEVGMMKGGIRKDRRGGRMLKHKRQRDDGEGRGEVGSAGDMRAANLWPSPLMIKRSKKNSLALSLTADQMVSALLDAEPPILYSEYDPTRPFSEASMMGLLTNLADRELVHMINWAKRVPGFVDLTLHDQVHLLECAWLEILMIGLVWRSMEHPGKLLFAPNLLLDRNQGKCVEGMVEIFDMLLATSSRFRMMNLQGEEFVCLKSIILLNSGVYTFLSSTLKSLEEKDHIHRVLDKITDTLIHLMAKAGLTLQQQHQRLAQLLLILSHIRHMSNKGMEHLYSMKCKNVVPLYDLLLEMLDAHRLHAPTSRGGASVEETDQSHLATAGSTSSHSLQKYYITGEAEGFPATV

| SMILES | outcome | AC50 |
| --- | --- | --- |
| C=CC(=O)NCNC(=O)C=C | inactive |  |
| Oc1ccc(Cl)cc1Cl | inactive |  |
| CC1=C2C[C@H]3[C@@H](CC=C4C[C@@H](O)CC[C@@]43C)[C@@H]2CC[C@]12O[C@@H]1C[C@H](C)CN[C@H]1[C@H]2C | inactive |  |
| Cc1ccc(O)c(C)c1 | inactive |  |
| CC#Cc1cc(C)nc(Nc2ccccc2)n1 | inactive |  |
| CC(C)(c1ccccc1)c1ccc(O)cc1 |  | 11.9 µM (active) and 12 µM (active) and 12.1 µM (active) |
| CCOCCOC(C)=O | inactive |  |
| Nn1cnnc1 | inactive |  |
| Clc1ccc(Cl)cc1 | inactive |  |
| CCCN(CCC)N=O | inactive |  |
| CCCCCCCCCc1ccc(O)cc1 |  | 54.3 µM (active) and 28.9 µM (active) and 39.6 µM (active) |
| Cc1cc(O)ccc1Cl | inactive |  |
| CCC(C)c1cc([N+](=O)[O-])cc([N+](=O)[O-])c1O (stereo not given) | inactive |  |
| O=C(N[C@H]1CN2CCC1CC2)c1cc2ccoc2cn1 | inactive |  |
| CN(C)CCO | inactive |  |
| C=CC(N)=O | inactive |  |
| CCCCCCOC(=O)c1ccccc1C(=O)OCCCCCC | inactive |  |
| C1CC2OC2CC1C1CO1 (stereo not given) | inactive |  |
| NS(=O)(=O)C(F)(F)C(F)(F)C(F)(F)C(F)(F)C(F)(F)C(F)(F)C(F)(F)C(F)(F)F | inactive |  |
| O=C(NC(=O)c1c(F)cccc1F)Nc1cc(Cl)c(OC(F)(F)C(F)F)c(Cl)c1 | inactive |  |

| SMILES | outcome | AC50 |
| --- | --- | --- |
| CCSC(=O)N(CC)C1CCCCC1 | inactive |  |
| Cc1ccccc1O | inactive |  |
| COc1ccc(O)c(C(C)(C)C)c1 | inactive |  |
| Cc1cc2c3c(c1)C(c1ccccc1)=N[C@@H](NC(=O)c1ccncc1)C(=O)N3CC2 | inactive |  |
| Cc1cccc(C)c1N | inactive |  |
| CC(C)(O)C(=O)Nc1ccc([N+](=O)[O-])c(C(F)(F)F)c1 | inactive |  |
| Clc1ccc(C(Cl)(Cl)Cl)cc1 | inactive |  |
| COS(=O)(=O)OC | inactive |  |
| O=C(O)C(F)(F)C(F)(F)C(F)(F)C(F)(F)C(F)(F)C(F)(F)C(F)(F)C(F)(F)C(F)(F)F | inactive |  |
| CO/C=C(/C(=O)OC)c1ccccc1COc1cccc(C(F)(F)F)n1 | inactive |  |
| ClC1=C(Cl)[C@]2(Cl)[C@@H]3[C@@H](Cl)[C@H]4O[C@H]4[C@@H]3C1(Cl)C2(Cl)Cl | inactive |  |
| c1cc2ccc3cccc4ccc(c1)c2c34 | inactive |  |
| CCC(=O)O[C@H]1CC[C@H]2[C@@H]3CCC4=CC(=O)CC[C@]4(C)[C@H]3CC[C@]12C | inactive | 11.6 µM (active) |
| ClC1=C(Cl)[C@]2(Cl)[C@@H]3[C@@H]4C[C@@H]([C@H]5O[C@@H]45)[C@@H]3[C@@]1(Cl)C2(Cl)Cl | inactive |  |
| CCCCCCCCOC(=O)c1ccccc1C(=O)OCCCCCCCC | inactive |  |
| C[C@]12CCC(=O)C=C1CC[C@@H]1[C@@H]2CC[C@]2(C)C(=O)CC[C@@H]12 | inactive |  |
| O=C(O)C(F)(F)C(F)(F)C(F)(F)C(F)(F)C(F)(F)F | inactive |  |
| c1ccc(-c2ccccc2)cc1 | inactive |  |
| OCC(O)CO | inactive |  |

Reference: PubChem BioAssay (EPA / NIEHS)
